The target of assay [1] is High affinity nerve growth factor receptor (Homo sapiens) (UniProt P04629). The settings on record: at 1 µM.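 Note: each value is the mean percent inhibition of TRKA.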
Assay [2] has as its target BDNF/NT-3 growth factors receptor (Homo sapiens) (UniProt Q16620). The settings on record: at 0.1 µM.
For assay [3] the target is unchanged. The settings on record: at 1 µM.
Assay [4] has as its target NT-3 growth factor receptor (Homo sapiens) (UniProt Q16288). The settings on record: at 0.1 µM.
Assay [5] has the same target. The conditions noted are these: at 1 µM.
In assay [6] the target is T1, Tyrosine-protein kinase TXK (Homo sapiens) (UniProt P42681).
T1 sequence (whole entry): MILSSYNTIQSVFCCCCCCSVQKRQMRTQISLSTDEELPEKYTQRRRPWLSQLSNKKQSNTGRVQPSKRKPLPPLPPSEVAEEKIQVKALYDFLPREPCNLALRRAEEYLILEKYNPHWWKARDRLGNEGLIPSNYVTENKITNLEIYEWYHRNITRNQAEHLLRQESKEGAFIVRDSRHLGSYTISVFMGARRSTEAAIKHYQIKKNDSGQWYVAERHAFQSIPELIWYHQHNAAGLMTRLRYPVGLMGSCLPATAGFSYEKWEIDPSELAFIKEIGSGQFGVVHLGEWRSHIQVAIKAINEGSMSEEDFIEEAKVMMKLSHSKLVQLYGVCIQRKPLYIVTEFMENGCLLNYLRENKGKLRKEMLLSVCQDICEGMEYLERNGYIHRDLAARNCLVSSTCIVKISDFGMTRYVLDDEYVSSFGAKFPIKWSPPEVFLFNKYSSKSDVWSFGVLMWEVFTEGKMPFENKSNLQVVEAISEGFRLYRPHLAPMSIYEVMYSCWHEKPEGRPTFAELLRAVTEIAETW
The conditions noted are these: at 0.1 µM.

In assay [7] the target is T1, Tyrosine-protein kinase TXK (Homo sapiens). The conditions noted are these: at 1 µM.
Assay [8] addresses Non-receptor tyrosine-protein kinase TYK2 (Homo sapiens) (UniProt P29597). The conditions noted are these: at 0.1 µM.
For assay [9], the target named is T2, Dual specificity protein kinase TTK (Homo sapiens) (UniProt P33981).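 Note: reported figures are mean TTK inhibition at 1 µM.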
T2 sequence (whole entry): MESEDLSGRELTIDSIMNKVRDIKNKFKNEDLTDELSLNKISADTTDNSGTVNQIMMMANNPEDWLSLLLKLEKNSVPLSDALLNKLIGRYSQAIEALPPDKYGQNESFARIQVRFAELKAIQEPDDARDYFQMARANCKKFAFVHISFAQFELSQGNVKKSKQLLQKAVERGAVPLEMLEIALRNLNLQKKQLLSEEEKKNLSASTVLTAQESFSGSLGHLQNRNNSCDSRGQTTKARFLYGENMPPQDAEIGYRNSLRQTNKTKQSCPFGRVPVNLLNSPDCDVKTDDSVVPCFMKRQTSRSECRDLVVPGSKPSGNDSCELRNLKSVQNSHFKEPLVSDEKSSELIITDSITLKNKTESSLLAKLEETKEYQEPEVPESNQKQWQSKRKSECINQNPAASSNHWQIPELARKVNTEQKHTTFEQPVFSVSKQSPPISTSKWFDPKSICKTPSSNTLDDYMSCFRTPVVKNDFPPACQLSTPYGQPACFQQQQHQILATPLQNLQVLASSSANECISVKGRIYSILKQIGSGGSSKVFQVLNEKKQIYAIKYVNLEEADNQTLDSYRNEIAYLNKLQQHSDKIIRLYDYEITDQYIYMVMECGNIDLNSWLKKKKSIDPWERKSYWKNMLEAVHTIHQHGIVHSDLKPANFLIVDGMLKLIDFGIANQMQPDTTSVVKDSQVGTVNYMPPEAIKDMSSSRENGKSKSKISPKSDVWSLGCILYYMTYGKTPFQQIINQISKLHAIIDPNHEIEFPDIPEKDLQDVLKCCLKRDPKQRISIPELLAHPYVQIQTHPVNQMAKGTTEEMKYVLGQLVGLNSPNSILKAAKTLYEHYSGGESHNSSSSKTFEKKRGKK
The conditions noted are these: at 1 µM.

Assay [10] deals with T3, Aurora kinase A (Homo sapiens) (UniProt O14965).
T3 sequence (whole entry): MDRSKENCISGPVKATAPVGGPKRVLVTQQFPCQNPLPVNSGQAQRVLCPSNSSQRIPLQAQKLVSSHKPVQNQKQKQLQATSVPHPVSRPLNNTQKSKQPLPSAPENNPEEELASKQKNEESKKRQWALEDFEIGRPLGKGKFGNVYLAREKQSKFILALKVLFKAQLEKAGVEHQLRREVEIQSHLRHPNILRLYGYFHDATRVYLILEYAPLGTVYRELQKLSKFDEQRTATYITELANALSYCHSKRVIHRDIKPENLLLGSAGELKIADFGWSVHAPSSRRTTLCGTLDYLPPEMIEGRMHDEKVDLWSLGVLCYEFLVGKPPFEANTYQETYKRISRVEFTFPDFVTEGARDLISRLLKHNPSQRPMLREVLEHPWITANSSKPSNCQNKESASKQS
The settings on record: at 0.1 µM.

For assay [11], the target named is T3, Aurora kinase A (Homo sapiens). The conditions noted are these: at 1 µM.
Assay [12] has as its target Aurora kinase B (Homo sapiens) (UniProt Q96GD4). The conditions noted are these: at 0.1 µM.
The target is the same in assay [13]. The settings on record: at 1 µM.
Assay [14] addresses T4, Aurora kinase C (Homo sapiens) (UniProt Q9UQB9).
T4 sequence (whole entry): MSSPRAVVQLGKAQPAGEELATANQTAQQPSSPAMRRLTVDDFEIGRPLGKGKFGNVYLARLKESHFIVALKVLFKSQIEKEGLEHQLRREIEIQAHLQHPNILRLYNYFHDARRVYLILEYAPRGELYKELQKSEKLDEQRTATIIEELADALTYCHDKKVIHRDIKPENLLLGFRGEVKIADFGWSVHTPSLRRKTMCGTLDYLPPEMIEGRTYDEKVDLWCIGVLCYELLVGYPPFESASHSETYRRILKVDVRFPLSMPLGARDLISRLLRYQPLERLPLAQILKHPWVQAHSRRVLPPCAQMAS
The settings on record: at 0.1 µM.

In assay [15] the target is T4, Aurora kinase C (Homo sapiens). The settings on record: at 1 µM.
Assay [16] concerns the target Serine/threonine-protein kinase 10 (Homo sapiens) (UniProt O94804). The conditions noted are these: at 0.1 µM.
The target is the same in assay [17]. The settings on record: at 1 µM.
Assay [18] concerns the target T5, Mitogen-activated protein kinase kinase kinase kinase 2 (Homo sapiens) (UniProt Q12851).
T5 sequence (whole entry): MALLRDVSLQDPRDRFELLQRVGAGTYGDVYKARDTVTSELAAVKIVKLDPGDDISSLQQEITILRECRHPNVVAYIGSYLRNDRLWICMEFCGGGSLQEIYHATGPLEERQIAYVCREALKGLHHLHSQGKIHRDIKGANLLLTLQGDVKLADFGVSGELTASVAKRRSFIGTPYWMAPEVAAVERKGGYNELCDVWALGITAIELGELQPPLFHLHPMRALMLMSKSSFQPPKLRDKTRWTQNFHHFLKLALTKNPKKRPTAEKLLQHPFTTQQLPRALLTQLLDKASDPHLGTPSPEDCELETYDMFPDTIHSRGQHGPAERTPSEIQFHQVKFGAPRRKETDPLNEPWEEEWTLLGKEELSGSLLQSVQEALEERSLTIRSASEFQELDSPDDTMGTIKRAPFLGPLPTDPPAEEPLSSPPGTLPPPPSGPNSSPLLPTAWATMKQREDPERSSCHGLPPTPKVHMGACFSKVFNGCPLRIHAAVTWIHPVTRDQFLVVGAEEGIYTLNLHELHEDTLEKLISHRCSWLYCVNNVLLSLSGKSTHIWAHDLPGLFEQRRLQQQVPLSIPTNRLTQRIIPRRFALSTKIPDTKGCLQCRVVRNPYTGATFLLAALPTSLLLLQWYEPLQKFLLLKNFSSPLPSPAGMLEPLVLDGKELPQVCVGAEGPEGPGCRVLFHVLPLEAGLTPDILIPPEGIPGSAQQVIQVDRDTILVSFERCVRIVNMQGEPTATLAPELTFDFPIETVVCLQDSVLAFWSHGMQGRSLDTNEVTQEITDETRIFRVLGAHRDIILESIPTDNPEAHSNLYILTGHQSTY
The conditions noted are these: at 0.1 µM.

Assay [19] has as its target T5, Mitogen-activated protein kinase kinase kinase kinase 2 (Homo sapiens). The settings on record: at 1 µM.
Assay [20] addresses Mitogen-activated protein kinase kinase kinase kinase 4 (Homo sapiens) (UniProt O95819). The settings on record: at 0.1 µM.

SMILES strings stand for the structures.

Chain of High affinity nerve growth factor receptor (Homo sapiens) (P04629 33-796 limits assumed): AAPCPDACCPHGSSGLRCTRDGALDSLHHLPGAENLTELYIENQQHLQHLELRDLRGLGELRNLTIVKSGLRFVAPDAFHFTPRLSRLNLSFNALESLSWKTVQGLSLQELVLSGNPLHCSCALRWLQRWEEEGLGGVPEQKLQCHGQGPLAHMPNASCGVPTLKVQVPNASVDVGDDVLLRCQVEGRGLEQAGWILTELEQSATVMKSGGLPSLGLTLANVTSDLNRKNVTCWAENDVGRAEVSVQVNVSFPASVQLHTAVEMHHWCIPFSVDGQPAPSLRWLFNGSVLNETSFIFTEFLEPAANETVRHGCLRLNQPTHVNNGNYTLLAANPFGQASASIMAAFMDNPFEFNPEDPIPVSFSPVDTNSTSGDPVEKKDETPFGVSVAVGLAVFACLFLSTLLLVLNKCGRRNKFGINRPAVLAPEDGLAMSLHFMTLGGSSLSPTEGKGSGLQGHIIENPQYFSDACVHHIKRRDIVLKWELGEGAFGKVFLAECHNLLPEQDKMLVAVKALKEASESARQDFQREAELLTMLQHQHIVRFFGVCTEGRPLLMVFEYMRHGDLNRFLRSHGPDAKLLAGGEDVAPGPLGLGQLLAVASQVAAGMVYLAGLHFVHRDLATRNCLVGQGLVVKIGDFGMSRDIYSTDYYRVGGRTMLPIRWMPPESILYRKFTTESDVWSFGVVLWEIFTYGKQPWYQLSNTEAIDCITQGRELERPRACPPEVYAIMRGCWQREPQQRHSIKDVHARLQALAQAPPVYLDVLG
Chain of BDNF/NT-3 growth factors receptor (Homo sapiens) (Q16620 32-822 limits assumed): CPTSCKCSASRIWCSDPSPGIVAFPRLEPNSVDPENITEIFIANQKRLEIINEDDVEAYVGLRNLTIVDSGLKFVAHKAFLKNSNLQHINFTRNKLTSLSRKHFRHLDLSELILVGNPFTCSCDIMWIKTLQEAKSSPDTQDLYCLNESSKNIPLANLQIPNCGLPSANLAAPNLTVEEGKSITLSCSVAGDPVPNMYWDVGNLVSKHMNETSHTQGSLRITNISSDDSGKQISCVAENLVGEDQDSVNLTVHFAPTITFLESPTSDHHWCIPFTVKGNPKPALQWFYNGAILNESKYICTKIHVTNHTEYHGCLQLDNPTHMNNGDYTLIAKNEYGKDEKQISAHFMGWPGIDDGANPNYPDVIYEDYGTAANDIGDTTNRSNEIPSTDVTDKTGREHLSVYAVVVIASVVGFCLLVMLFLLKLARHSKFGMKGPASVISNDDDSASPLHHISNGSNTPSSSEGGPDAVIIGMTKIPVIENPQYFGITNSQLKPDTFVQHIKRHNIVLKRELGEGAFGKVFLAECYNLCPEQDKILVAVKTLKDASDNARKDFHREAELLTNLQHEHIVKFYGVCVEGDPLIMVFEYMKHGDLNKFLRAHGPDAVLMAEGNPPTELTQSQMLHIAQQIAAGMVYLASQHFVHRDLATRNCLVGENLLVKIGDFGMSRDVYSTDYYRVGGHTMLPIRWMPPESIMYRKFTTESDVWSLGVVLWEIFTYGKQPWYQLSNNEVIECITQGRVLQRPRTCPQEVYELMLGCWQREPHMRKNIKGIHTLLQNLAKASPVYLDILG
Chain of Mitogen-activated protein kinase kinase kinase kinase 4 (Homo sapiens) (O95819 2-1239 limits assumed): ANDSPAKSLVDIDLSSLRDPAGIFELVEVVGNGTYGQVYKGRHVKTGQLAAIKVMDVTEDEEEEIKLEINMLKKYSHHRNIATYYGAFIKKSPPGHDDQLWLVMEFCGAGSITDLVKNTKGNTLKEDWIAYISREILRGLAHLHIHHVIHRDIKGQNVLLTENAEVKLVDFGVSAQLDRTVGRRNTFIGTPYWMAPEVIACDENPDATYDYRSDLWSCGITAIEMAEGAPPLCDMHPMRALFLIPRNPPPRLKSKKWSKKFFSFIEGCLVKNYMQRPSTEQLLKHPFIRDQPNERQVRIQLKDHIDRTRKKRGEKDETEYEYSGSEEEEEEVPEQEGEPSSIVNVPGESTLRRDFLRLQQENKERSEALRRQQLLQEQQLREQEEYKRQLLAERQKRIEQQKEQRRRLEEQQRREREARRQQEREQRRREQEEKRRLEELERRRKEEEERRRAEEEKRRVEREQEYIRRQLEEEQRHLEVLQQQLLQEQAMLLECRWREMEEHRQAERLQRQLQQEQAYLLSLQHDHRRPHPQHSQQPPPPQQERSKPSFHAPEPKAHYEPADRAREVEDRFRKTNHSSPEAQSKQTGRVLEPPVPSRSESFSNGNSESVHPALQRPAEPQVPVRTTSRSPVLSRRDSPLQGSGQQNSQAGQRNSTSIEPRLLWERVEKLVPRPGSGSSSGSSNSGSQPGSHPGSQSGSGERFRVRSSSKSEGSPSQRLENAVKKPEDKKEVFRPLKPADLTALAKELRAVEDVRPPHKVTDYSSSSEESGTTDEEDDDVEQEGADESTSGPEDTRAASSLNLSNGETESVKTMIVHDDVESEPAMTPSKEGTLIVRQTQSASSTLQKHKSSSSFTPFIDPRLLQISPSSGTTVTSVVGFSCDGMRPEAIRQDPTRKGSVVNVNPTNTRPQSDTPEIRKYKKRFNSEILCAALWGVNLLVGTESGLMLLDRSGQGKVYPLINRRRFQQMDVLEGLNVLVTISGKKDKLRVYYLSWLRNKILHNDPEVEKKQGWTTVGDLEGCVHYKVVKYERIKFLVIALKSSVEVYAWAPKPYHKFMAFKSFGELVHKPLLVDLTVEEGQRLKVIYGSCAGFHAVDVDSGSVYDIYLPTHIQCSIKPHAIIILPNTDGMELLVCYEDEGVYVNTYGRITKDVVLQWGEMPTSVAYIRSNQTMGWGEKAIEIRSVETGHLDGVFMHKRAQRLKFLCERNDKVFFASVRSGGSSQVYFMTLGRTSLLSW
Chain of NT-3 growth factor receptor (Homo sapiens) (Q16288 32-839 limits assumed): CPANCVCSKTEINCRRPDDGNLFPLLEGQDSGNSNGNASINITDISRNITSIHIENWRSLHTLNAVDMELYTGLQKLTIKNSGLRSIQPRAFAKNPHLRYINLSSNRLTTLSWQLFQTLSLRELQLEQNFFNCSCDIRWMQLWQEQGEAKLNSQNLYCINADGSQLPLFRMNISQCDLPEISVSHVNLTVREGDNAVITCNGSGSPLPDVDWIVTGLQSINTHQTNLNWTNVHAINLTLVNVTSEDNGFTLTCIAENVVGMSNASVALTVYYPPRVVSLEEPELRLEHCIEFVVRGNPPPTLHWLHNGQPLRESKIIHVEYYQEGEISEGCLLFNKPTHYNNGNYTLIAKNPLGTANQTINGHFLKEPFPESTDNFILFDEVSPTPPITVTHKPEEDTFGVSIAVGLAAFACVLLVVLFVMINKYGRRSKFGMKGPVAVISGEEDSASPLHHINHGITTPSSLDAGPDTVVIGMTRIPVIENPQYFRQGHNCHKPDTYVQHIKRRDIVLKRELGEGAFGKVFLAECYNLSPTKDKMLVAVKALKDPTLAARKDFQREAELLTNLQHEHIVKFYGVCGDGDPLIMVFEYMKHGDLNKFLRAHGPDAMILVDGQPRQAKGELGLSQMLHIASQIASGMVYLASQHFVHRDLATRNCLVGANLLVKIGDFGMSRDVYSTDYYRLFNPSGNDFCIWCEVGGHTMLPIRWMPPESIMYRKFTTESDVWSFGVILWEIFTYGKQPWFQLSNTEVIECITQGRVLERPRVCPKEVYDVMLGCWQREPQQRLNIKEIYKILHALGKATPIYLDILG
Chain of Non-receptor tyrosine-protein kinase TYK2 (Homo sapiens) (P29597 whole entry): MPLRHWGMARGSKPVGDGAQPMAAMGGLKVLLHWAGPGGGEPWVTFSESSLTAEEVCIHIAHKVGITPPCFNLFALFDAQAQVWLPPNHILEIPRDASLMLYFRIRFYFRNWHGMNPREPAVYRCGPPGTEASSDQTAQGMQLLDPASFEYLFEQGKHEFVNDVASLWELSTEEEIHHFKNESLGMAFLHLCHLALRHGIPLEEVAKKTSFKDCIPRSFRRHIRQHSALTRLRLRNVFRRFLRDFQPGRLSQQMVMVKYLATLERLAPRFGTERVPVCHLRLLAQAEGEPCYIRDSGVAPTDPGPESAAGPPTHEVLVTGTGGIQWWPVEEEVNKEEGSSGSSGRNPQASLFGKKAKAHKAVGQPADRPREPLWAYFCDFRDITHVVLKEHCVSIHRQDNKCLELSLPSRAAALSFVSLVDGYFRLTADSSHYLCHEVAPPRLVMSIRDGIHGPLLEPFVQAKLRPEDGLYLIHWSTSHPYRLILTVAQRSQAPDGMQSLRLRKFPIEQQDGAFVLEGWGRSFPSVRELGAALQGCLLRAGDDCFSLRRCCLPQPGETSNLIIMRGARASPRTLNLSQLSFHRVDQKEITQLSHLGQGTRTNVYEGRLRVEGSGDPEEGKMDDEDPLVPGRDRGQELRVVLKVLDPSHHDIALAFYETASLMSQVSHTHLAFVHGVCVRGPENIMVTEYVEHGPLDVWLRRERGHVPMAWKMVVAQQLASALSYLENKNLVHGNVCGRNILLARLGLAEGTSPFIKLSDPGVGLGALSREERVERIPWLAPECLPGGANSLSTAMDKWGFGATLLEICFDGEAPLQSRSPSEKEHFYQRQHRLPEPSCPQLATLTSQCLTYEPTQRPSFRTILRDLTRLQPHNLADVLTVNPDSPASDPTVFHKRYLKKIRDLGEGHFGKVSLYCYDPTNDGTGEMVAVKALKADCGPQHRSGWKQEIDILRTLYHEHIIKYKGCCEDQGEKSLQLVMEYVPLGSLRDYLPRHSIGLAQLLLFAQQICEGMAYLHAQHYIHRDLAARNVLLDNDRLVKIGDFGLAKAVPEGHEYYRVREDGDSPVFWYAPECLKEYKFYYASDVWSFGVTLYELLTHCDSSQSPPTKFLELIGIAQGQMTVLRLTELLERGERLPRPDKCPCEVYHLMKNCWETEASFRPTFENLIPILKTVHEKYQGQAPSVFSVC

`O=C1Nc2ccc(-c3cccnc3)cc2C1=Cc1cc(Br)c(O)c(Br)c1`: the inhibition (in general, the drop in the measured response relative to a control, in per cent) in assay [1] worked out at 12.8%; in assay [2], 2.93%; in assay [3], 12.2%; in assay [4], 4.91%; in [5], 24.1%; in [6] it was 2.22%. In addition, the inhibition in assay [7] worked out at 6.14%; in assay [8], 0.81%; in assay [9] it was 7.48%; in [10] it was 15.5%; in assay [11], 88.3%; in assay [12] it was 4.87%. In addition, the inhibition is 16% in [13]; 2.6% in assay [14]; 31.7% in assay [15]; 3.55% in [16]; 3.51% in [17]; 1.24% in assay [18]. The inhibition came to 2.93% in [19] and 69.3% in assay [20].

Consider `Cc1ccc(NC(=O)CC2CC2)cc1-c1ccc(C(=O)NCC2CC2)cc1`, for which the inhibition in [1] is 1.04%; in assay [2], 1.14%; in [3], 3.38%; in [4] it was 2.32%; in [5] it was 4.16%; in [6] it was 3.64%. For the same compound, the inhibition in assay [7] is 5.85%; in [8], -4.51%; in assay [9], 7.66%; in [10], 4.04%; in [11], 8.68%; in assay [12], 0.07%. Moreover, the inhibition in assay [13] was 6.1%; in assay [14] it was 1.19%; in [15], -2.19%; in assay [16], 3.11%; in assay [17], 8.8%; in assay [18], 0.05%. Also, the values for the inhibition in assay [19] and in assay [20] were 3.42% and 2.06%, respectively.

Take `NS(=O)(=O)c1cccc(-c2cc3ccncc3cc2OCc2ccccc2)c1`: the inhibition in [1] came to 5.54%; in assay [2], 2.94%; in assay [3], 6.23%; in [4], 1.81%; in [5] it was 6.72%; in [6] it was 4.1%. Besides, the inhibition in assay [7] was 10.2%; in [8], -2.99%; in [9], 11.2%; in assay [10], 3.18%; in assay [11], 16.9%; in [12] it was 7.33%. The inhibition in assay [13] was found to be 17.9%; in assay [14], 8.37%; in [15] it was 12.4%; in assay [16], 8.31%; in assay [17] it was 10.8%; in assay [18] it was 3.01%. Further, the inhibition in [19] amounted to 10.2%; in assay [20], 7.44%.

For the compound `COc1cc(/C=N/Nc2ncnc3c2cnn3C(C)C)ccc1O`, the inhibition in assay [1] came out at 8.39%; in [2], 4.28%; in assay [3] it was 31.4%; in [4], 3.32%; in assay [5], 29.1%; in assay [6], 3.5%. The inhibition in assay [7] was 14.1%; in assay [8], 0.13%; in [9], 2.81%; in [10] it was 3.73%; in [11], 37.7%; in [12], 3.34%. Also, the inhibition in assay [13] was found to be 15.5%; in assay [14], 1.77%; in assay [15] it was 13.8%; in assay [16] it was 3%; in [17], 21.7%; in [18], 2.5%. Moreover, the inhibition stood at 9.5% in [19] and 7.32% in assay [20].

For `CCn1c(-c2nonc2N)nc2c(C#CC(C)(C)O)nc(OCCNC)cc21`, the inhibition in assay [1] is 6.23%; in assay [2], 3.15%; in assay [3], 3.59%; in assay [4], 1.5%; in assay [5], 2.5%; in [6] it was 3.81%. For the same compound, the inhibition was 2.46% in assay [7]; -0.47% in assay [8]; 9.85% in assay [9]; 1.75% in assay [10]; 4.63% in [11]; 2.66% in assay [12]. The inhibition in assay [13] is 5.49%; in assay [14] it was -0.74%; in [15], 3.76%; in assay [16] it was 5.14%; in assay [17], 8.89%; in assay [18] it was 0.49%. The inhibition in assay [19] came out at 3.15%; in assay [20], 3.57%.

The values are drawn from ChEMBL document CHEMBL1961873, “Compounds: GSK PKIS; Assays: Nanosyn kinase panel” (2012).
